# From PubChem BioAssay (EPA / NIEHS)
# Inconclusive results are not listed. Some compounds were tested as several samples or in several runs, with calls that do not always agree. Calls of active or inactive are those of the source. The calls were made as follows: active = hit-call score of the fitted dose curve at least 0.9, where 1 is the maximum; inconclusive = response in the unintended direction; inactive = score below 0.9.
# What was measured:
# [1] = ACEA_AR_agonist_AUC_viability: ACEA Biosciences xCELLigence Real-Time Cell Analysis on Androgen Receptor Agonism for Viability (AID 2283775);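 as to AC50: viability read 80 hours after compound addition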
# How it was run: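 22Rv1 cells; impedance growth kinetics; 8-pt 1:4 dilutions from 100 uM top final, ≤0.5% DMSO; n = 2; 80 h read; AUC viability, loss-of-signal vs DMSO.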
# [2] = ACEA_AR_antagonist_AUC_viability: ACEA Biosciences xCELLigence Real-Time Cell Analysis on Androgen Receptor Antagonism for Viability (AID 2283776);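 also: 22Rv1 human prostate cancer cells growing on impedance electrode plates; area under impedance growth curve at 80 h after dosing as viability; hits lower the growth signal relative to DMSO meaning cytotoxicity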
# How it was run: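 Impedance read-out (RT-CES): area under growth curve at 80 h post-dose, loss of signal scored vs DMSO baseline. 22Rv1 cells; 8-pt 1:4 series, top 100 uM final, ≤0.5% DMSO; biological duplicate.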
# [3] = ACEA_ER_AUC_viability: ACEA Biosciences xCELLigence Real-Time Cell Analysis on Estrogen Receptor Agonism for Viability (AID 2283782);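 also: hit means loss of impedance signal meaning reduced cell growth or viability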
# How it was run: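 Read-out: real-time electrical impedance (RT-CES) area under curve, loss of signal taken as reduced viability, normalized to DMSO baseline. T-47D cells, charcoal-stripped serum medium, compounds up to 100 uM final, continuous exposure, 80 h.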
# [4] = tested on: zebrafish Estrogen Receptor (ESR2B), gene 317733; assay: ATG_zfER2b_XSP1: Attagene TRANS-FACTORIAL Multi-Species (XSP1) HepG2 Assay for zebrafish Estrogen Receptor (ESR2B) (AID 2283773)
# How it was run: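 Multiplexed TRANS format in transfected HepG2 liver cells, chimeric NR-Gal4 from zebrafish ESR2B. 24 h dosing; medium contains 3 nM 6-alpha-fluorotestosterone. mRNA induction by RT-PCR/CE, positive direction vs DMSO.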
smiles,measurement,setting,value
CC(C)(C)c1cccc(O)c1,outcome,[1],inactive
same,outcome,[2],inactive
CC1=CCC(C(C)(C)O)CC1 (stereo not given),outcome,[1],inactive
same,outcome,[2],inactive
CC(=O)OC(C)(C)C,outcome,[1],inactive
c1coc(CNc2ncnc3nc[nH]c23)c1,outcome,[1],inactive
same,outcome,[2],inactive
NC(=O)c1cccnc1,outcome,[1],inactive
CCCCC(CC)COCCO (stereo not given),outcome,[1],inactive
same,outcome,[2],inactive
same,outcome,[3],inactive
CCOCC(C)O (stereo not given),outcome,[1],inactive
same,outcome,[2],inactive
C[C@]12CC[C@@H]3c4ccc(O)cc4CC[C@H]3[C@@H]1CC[C@@H]2O,AC50,[1],0.05 µM (active)
same,outcome,[1],inactive
same,AC50,[2],85.9 µM (active)
same,outcome,[2],inactive
CC(=O)OC(C)(C)C1CC=C(C)CC1 (stereo not given),outcome,[1],inactive
same,outcome,[2],inactive
same,AC50,[3],79 µM (active)
CCCc1ccc(N)cc1,outcome,[1],inactive
same,outcome,[2],inactive
same,outcome,[3],inactive
CC(=O)C1C(=O)C=C(C)OC1=O (stereo not given),outcome,[1],inactive
same,outcome,[2],inactive
same,outcome,[3],inactive
CC/C(=C(\c1ccccc1)c1ccc(OCCN(C)C)cc1)c1ccccc1,outcome,[4],inactive
same,AC50,[1],10.4 µM (active)
same,AC50,[2],11 µM (active)
same,outcome,[2],inactive
same,AC50,[3],17.7 µM (active) [middle of 5 runs]
CC(=O)C1=C(C)[C@@H]2C[C@@]3(C1)[C@H](C)CC[C@H]3C2(C)C,outcome,[1],inactive
same,outcome,[2],inactive
same,AC50,[3],88.1 µM (active)
CC(=O)CC(=O)N(C)C,outcome,[1],inactive
same,outcome,[2],inactive
COC(=O)c1cccc(C(=O)OC)c1,outcome,[1],inactive
same,outcome,[2],inactive
COc1cc(OC)c2ccc(=O)oc2c1,AC50,[2],0.25 µM (active)
CC(O)CN (stereo not given),outcome,[2],inactive
same,outcome,[3],inactive
CC12CCC(C1)C(C)(C)C2O (stereo not given),outcome,[2],inactive
same,outcome,[3],inactive
CCCCCC(=O)O[C@]1(C(C)=O)CC[C@H]2[C@@H]3CCC4=CC(=O)CC[C@]4(C)[C@H]3CC[C@@]21C,AC50,[2],0.416 µM (active)
same,AC50,[3],49.8 µM (active)
